Screening data deposited in PubChem BioAssay by National Center for Advancing Translational Sciences (NCATS).
Most compounds without a hit are left out; they make up all but 9.2% or so of the library.
HTT ATP protect – cytoprotection in Huntington HTT-Q103 PC12 cell model. PC12 HTT-Q103 induced, cytoprotection, ATP luminescence, 40 h. Potency, µM (titrated, usually from 56.4 µM), inactives show cytoprotection (ATP increase), hits mostly activators. actives 0.14% (n = 230,000). AID 1471; active = well fitted curve in the direction sought with a large enough effect; inconclusive = small, poorly fitted or top-dose-only effect, or another doubt; inactive = no such curve, though single readings can be large; an effect the other way counts as inactive or inconclusive; note: % of control where 0% means no effect; nearly all actives have a fitted effect of over 45% in size
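Quantitative HTS on tebufenozide-induced (100 nM) PC12 cells expressing HTTQ103 exon 1–GFP; compounds tested as a concentration series; survival measured via cellular ATP.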
Lamin A splicing – modulators of lamin A splicing. HeLa LMNA splicing GFP/RFP minigene ratio, 48 h. actives 0.01% (n = 200,000). Potency, µM (doses to about 46.1 µM), for inactives: at the top dose ratio change, negative = inhibition, usual class: inhibitors; active = well fitted inhibition curve with a large enough effect in the signal ratio, with a control signal flat, not every such curve was filed as active; inconclusive = small, poorly fitted or top-dose-only effect, or effect the other way, or a change in a side signal; the % refers to the signal ratio; note: % is set by controls: 0 for no effect and ±100 for the full control effect
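Read-out is the ratio of GFP to DsRed2 object intensity, acquired by 488 nm laser-scanning cytometry on HeLa lamin A-EGFP minigene reporter cells. Compound incubation 48 hrs at 37 °C in Opti-MEM with 2% FBS; DMSO 0.5% final.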
HPGD inh – HPGD (human) dehydrogenase inhibition | P15428 | purified HPGD, NADH fluorescence kinetic, PGE2 substrate | Potency, µM, for the others: top-dose activity change, negative = inhibition, most hits filed as inhibitors | actives 4.3% (n = 150,000) | AID 894; note: % is set by controls: 0 for no effect and ±100 for the full control effect
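20 nM HPGD preincubated 15 min at room temperature with compound in 50 mM Tris-HCl pH 8, 0.01% Tween 20. Started with 1 mM NAD+ and 30 uM prostaglandin E2; NADH fluorescence (360/450 nm) read 5 times over 30-s intervals, last minus first.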
KDM4E inh – blocks human JMJD2E demethylase activity | B2RXH2 | JMJD2E catalytic domain, FDH-coupled NADH fluorescence (FDH is formaldehyde dehydrogenase) | actives 1.6% (n = 230,000) | Potency, µM (doses to about 57.1 µM), inactives show at the highest dose activity change, negative = inhibition, most hits filed as inhibitors | AID 2147;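 note: 0% = wells with enzyme and -100% = buffer wells without enzyme; nearly all actives have a fitted effect of over 50% in size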
HttQ103 aggreg – mutant huntingtin aggregation inhibition; PC12 HttQ103-GFP aggregates, Acumen cytometry, 40 h; Potency, µM (titrated, usually from 46.1 µM), without a hit: at the highest dose activity change, negative = inhibition, most hits filed as inhibitors; actives 1.1% (n = 220,000); AID 1688; active = well fitted curve in the direction sought with a large enough effect; inconclusive = small, poorly fitted or top-dose-only effect, or another doubt; inactive = no such curve, though single readings can be large; an effect the other way counts as inactive or inconclusive; note: % is set by controls: 0 for no effect and ±100 for the full control effect; nearly all actives have a fitted effect of over 60% in size
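PC12 cells with ecdysone-inducible HTT exon1 Q103-GFP, induced by 100 nM tebufenozide, given compounds in a concentration series. GFP aggregates (1–25 um, 6 SD above background) counted in lysates by laser-scanning cytometry, 488 nm excitation.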
ALDH1A1 inh – ALDH1A1 (human) enzyme inhibition; P00352; Purified ALDH1A1, NADH fluorescence, propionaldehyde substrate; Potency, µM (series often up to 75.3 µM), for the others: at the top dose activity, negative = inhibition, usual class: inhibitors; actives 7.3% (n = 220,000); AID 1030;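 note: plate controls were no enzyme wells and a reference inhibitor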
Target sequence (P00352 whole entry, looked up): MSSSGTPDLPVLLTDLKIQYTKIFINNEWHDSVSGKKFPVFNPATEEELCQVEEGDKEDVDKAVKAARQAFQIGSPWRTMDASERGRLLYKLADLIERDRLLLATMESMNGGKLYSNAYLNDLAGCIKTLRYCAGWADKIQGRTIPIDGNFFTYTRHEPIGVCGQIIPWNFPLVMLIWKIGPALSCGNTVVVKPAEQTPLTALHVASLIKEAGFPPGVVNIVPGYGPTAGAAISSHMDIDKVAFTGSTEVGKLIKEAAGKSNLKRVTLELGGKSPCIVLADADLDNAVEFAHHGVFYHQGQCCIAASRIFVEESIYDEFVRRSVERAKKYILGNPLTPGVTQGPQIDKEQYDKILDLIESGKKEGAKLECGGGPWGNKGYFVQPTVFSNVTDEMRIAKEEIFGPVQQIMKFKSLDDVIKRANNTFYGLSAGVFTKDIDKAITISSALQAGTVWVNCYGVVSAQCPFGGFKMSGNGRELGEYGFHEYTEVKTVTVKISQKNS
* hit, by the source's call; [ ] = dose if it differs, or a comment. Unless noted, calls come from the whole dose curve; as a rule, active = well fitted inhibition curve with a large enough effect (not every such curve was filed as active); inconclusive = small, poorly fitted or top-dose-only effect, or another doubt; inactive = no such curve, though single readings can be large or run the other way. Potency is the fitted concentration of half-maximal effect.

`CCCCNC(=O)CSc1cc(=O)n(C)c2ccccc12` gave HTT ATP protect -12%[10 µM], Lamin A splicing 9%, HPGD inh 14µM*, KDM4E inh inconclusive, HttQ103 aggreg -5% and ALDH1A1 inh -9%.
O=C(c1ccc(Cc2nc3ccccc3[nH]2)cc1)N1CCCCC1 was read as HPGD inh 16µM* and ALDH1A1 inh -7%.
COc1cc(OC)c(OC)cc1/C=C/c1nc2cc3ccccc3cc2c(=O)n1-c1ccc(F)cc1F was read as Lamin A splicing -1%[46 µM].
Cc1ccc2[nH]c(C)cc(=S)c2c1 was read as HTT ATP protect inconclusive, KDM4E inh inconclusive, HttQ103 aggreg 10% and ALDH1A1 inh 18µM*.
Clc1cccc(OCCN2CCNCC2)c1 was read as Lamin A splicing inconclusive, HPGD inh -2%, KDM4E inh inconclusive, HttQ103 aggreg -9% and ALDH1A1 inh 18µM*.
For Cc1ccc(C(C)C)cc1S(=O)(=O)NCc1cccnc1 the results were HTT ATP protect 4%[10 µM], Lamin A splicing -12%, HPGD inh -5%, KDM4E inh -2%, HttQ103 aggreg inconclusive and ALDH1A1 inh 20µM*.
`CCN(CCCNC(=O)Cn1ncc2c(=O)oc3ccccc3c21)c1cccc(C)c1` gave HTT ATP protect -10%, Lamin A splicing 8%, HPGD inh -19%, KDM4E inh inconclusive, HttQ103 aggreg -19% and ALDH1A1 inh -15%.
Screening CCOc1ccc(NC(=O)CSC2=Nc3ccccc3C3=NC(CC(=O)NCc4ccc5c(c4)OCO5)C(=O)N23)cc1 (configuration not stated) returned Lamin A splicing 0%[46 µM].
Screening CCCCCCN(C(=O)CCl)c1ccccc1 returned HTT ATP protect 17%[10 µM], KDM4E inh -5% and HttQ103 aggreg -7%[9.22 µM].
CC(=O)c1ccc2c(c1)C1C=CCC1C(c1ccc(S(=O)(=O)N3CCOCC3)cc1)N2 (configuration not stated) was read as HTT ATP protect 24%[10 µM], Lamin A splicing inconclusive, HPGD inh -9%, KDM4E inh -20%, HttQ103 aggreg 11% and ALDH1A1 inh 25µM*.
Screening N#C/C(=N\Nc1ccc(S(=O)(=O)N2CCCCCC2)cc1)C(N)=S returned KDM4E inh 2% and ALDH1A1 inh 8.9µM*.
Screening C=CCn1c(C)cc(C(=O)CSc2nc3ccccc3c(=O)[nH]2)c1C returned HTT ATP protect -10%[10 µM], Lamin A splicing inconclusive, HPGD inh 2.8µM*, KDM4E inh -9%, HttQ103 aggreg -30% and ALDH1A1 inh inconclusive.
O=C(CO/N=C/c1ccc(OC(F)F)cc1)NC1CCCCCC1 was read as HTT ATP protect -6%, Lamin A splicing inconclusive, KDM4E inh -4%, HttQ103 aggreg 3% and ALDH1A1 inh -1%.
For c1ccc(C2=NNC(=NCc3ccc4c(c3)OCO4)SC2)cc1 the results were HTT ATP protect 19%[10 µM], Lamin A splicing -5%, KDM4E inh 1%, HttQ103 aggreg 7% and ALDH1A1 inh 25µM*.
`O=C(CSc1nnc(CNC(=O)c2c(F)cccc2Cl)o1)Nc1ccc2c(c1)OCCO2` gave HTT ATP protect -1%, Lamin A splicing 5%, HPGD inh -7%, KDM4E inh 0%, HttQ103 aggreg 2% and ALDH1A1 inh 18µM*.
Screening O=C(Cn1cncn1)NCc1ccc(Cl)cc1 returned HTT ATP protect -8%[10 µM], Lamin A splicing -1%, HPGD inh -3%, KDM4E inh 3%, HttQ103 aggreg -3% and ALDH1A1 inh -3%.
`Cc1nc(-c2cccc(F)c2)sc1CCNC(=O)c1c(F)cccc1Cl` gave Lamin A splicing 16%[46 µM].
Screening CCN(CC)S(=O)(=O)c1ccc(C(=O)NCCN2C(=O)S/C(=C\c3cccnc3)C2=O)cc1 returned HTT ATP protect -37%, Lamin A splicing inconclusive, KDM4E inh 0%, HttQ103 aggreg 14% and ALDH1A1 inh inconclusive.
O=C(c1ccco1)[C@@H]1[C@@H]2C(=O)N(c3ccc(F)cc3)C(=O)[C@@H]2C2c3ccccc3C=CN21 (some centres not stated) was read as HTT ATP protect -3%, Lamin A splicing 2%, HPGD inh 32µM*, KDM4E inh -29%, HttQ103 aggreg 17% and ALDH1A1 inh 13µM*.
Cn1c(=O)c(-c2ccc(F)cc2)nc2cncnc21 was read as HTT ATP protect -45%, HPGD inh -11% and ALDH1A1 inh -15%.
`COc1cccc(NC(=O)c2ccccc2C(F)(F)F)c1` gave Lamin A splicing 7%[46 µM], KDM4E inh 10% and ALDH1A1 inh 1%.
CC(=O)Nc1ccc(NC2=C(Cl)C(=O)c3ccccc3C2=O)cc1 was read as HTT ATP protect -170%, Lamin A splicing inconclusive, KDM4E inh -25%, HttQ103 aggreg inconclusive and ALDH1A1 inh inconclusive.
Screening Clc1ncc(CN2CCN(c3ccccc3)CC2)s1 returned HTT ATP protect -37%, Lamin A splicing inconclusive, KDM4E inh -15%, HttQ103 aggreg 24% and ALDH1A1 inh -1%.
Screening CCN(CC)c1ccc(/C=C(\C#N)c2nc(-c3cccs3)c(NC(C)=O)s2)cc1 returned HTT ATP protect 3%[10 µM], Lamin A splicing inconclusive, KDM4E inh -6%, HttQ103 aggreg 13µM* and ALDH1A1 inh inconclusive.
Cn1cc([N+](=O)[O-])c(C(=O)N(Cc2ccccc2)Cc2ccccc2)n1 was read as HTT ATP protect 2.5µM*, Lamin A splicing 1%, HPGD inh -13%, KDM4E inh -7%, HttQ103 aggreg 24% and ALDH1A1 inh -10%.
Cc1cc(C)c(C(=O)COC(=O)c2cccc(S(=O)(=O)NCc3ccccc3)c2)cc1C was read as HTT ATP protect 18%[10 µM], Lamin A splicing -17%, HPGD inh -23%, KDM4E inh 1%, HttQ103 aggreg -16% and ALDH1A1 inh 7%.
`CCc1nc2sc3c(=O)[nH]cnc3c2c2c1CSC(C)(C)C2` gave HTT ATP protect 1%[10 µM], KDM4E inh inconclusive and HttQ103 aggreg 11%[9.22 µM].
